These results are taken from the OligoGym collection.
Also: reference of the scale not given here.

The target in the first test is ANG. As to the kind of experiment: pooled miR-30 sensor sort-seq; sequence = guide strand. The following applies: shRNA.
Regarding TTGATGCTGCGCTTGTTGCCAT, the sensor-assay potency score (higher = more potent) was -0.23.

The sequence TTCACAGTATCTGTCATCCCGG came in with a sensor-assay potency score (higher = more potent) of -0.736.

Sequence TTTGGCATCATAGTGCTGGGTC gave a sensor-assay potency score (higher = more potent) of 0.651.

On to TTGTTGCCATGAATAAATGTGT, for which the sensor-assay potency score (higher = more potent) is -0.656.

TTGCCATGAATAAATGTGTTGA had a sensor-assay potency score (higher = more potent) of -0.499.

The sequence TGTGTACCTGGAGTTATCCTGA displayed a sensor-assay potency score (higher = more potent) of 0.329.

On to TTATCCTGAGCCAGGGTCGGTG, for which the sensor-assay potency score (higher = more potent) is -1.46.

In the case of TTTCTCTGTGAGGGTTTCCATT, the sensor-assay potency score (higher = more potent) was -0.964.

For AAGACTTGCTTATTCTTAGGTT, the sensor-assay potency score (higher = more potent) turned out to be 0.22.

Sequence TTTCACAGTATCTGTCATCCCG yielded a sensor-assay potency score (higher = more potent) of 0.634.

For the sequence TGTACCTGGAGTTATCCTGAGC, the sensor-assay potency score (higher = more potent) is -1.14.

The next test has as its target ANK1. Described as above. The following applies: shRNA.
In turn, TGCACCTGTCGCGTCATCCTGC came in with a sensor-assay potency score (higher = more potent) of -1.06.

As to TTGCAGGTATGAGACAATCGAG, the sensor-assay potency score (higher = more potent) is -1.

In turn, TCTATCTGTCGAACCACCTTGC displayed a sensor-assay potency score (higher = more potent) of 0.271.

In the case of TTGTGCAGCATCTTGCAGGTAT, the sensor-assay potency score (higher = more potent) was found to be 0.193.

As for TTAGTGACAAGCTCATCCGGGA, the sensor-assay potency score (higher = more potent) is -0.401.

For the sequence TTCATCTTCCGAGACATCCAGG, the sensor-assay potency score (higher = more potent) was -0.548.

As to TGGACAAGTCTATCTGTCGAAC, the sensor-assay potency score (higher = more potent) is -1.67.

On to TTGGTCTTGGTTTCTATCTGGG, for which the sensor-assay potency score (higher = more potent) was -0.274.

TTGGTGACGGCATTCTCCGGGA returned a sensor-assay potency score (higher = more potent) of -0.46.

For TCGTATTGCAACAGGAGCCGGA, the sensor-assay potency score (higher = more potent) was -0.769.

For the sequence TTGATGTTTCCATAGTGACTGG, the sensor-assay potency score (higher = more potent) was -0.739.

TCGGTGACCGCGTCGATCGAGG yielded a sensor-assay potency score (higher = more potent) of -1.26.

Sequence TAGCTTCGGCACAAAATCCAGC had a sensor-assay potency score (higher = more potent) of -0.878.

Take TATTCTGAAACTCATTCCCCTG: the sensor-assay potency score (higher = more potent) is -1.12.

TTGACTTTGGCTTTGTTCTGGA registered a sensor-assay potency score (higher = more potent) of 0.642.

In turn, TTGCGAATGATCTTCTTGGTGA showed a sensor-assay potency score (higher = more potent) of 0.462.

For the sequence TTCTCTTCATCAACATCCCTGG, the sensor-assay potency score (higher = more potent) was -0.331.

As to TCACTGACTAACACGAAACTGG, the sensor-assay potency score (higher = more potent) was -0.214.

Consider TCTCTTCTGACCTCTGACCTTC, for which the sensor-assay potency score (higher = more potent) is -0.43.

In turn, TTCTAGAATGATTTCTTTGTGC gave a sensor-assay potency score (higher = more potent) of 0.132.

Consider TAGAATGATTTCTTTGTGCAGA, for which the sensor-assay potency score (higher = more potent) was -0.0456.

Turning to TGTGGTGTGAAATTGACGCTGG, the sensor-assay potency score (higher = more potent) was 0.797.

In turn, TCATCTGTCATGCAGTAGCAGC yielded a sensor-assay potency score (higher = more potent) of -1.12.

TATCTGTCGAACCACCTTGCGA displayed a sensor-assay potency score (higher = more potent) of -1.29.

In another test the target is ANKRD22. The test is described as above. The note with it: shRNA.
As for TACAAGAGCCTCATTCTGCTTT, the sensor-assay potency score (higher = more potent) was -0.0713.

For ATTAAAGCCATCTTGAACGTTG, the sensor-assay potency score (higher = more potent) is -0.412.

As for TAAATTTTTTCTTCACAGCATA, the sensor-assay potency score (higher = more potent) is -1.16.

TTGTCTTTGATACCATGAGGAA had a sensor-assay potency score (higher = more potent) of -1.48.

In turn, TAGCATTAACTTCGACGCCAGC registered a sensor-assay potency score (higher = more potent) of -1.11.
